target: NEUROD6; assay: pooled miR-30 sensor sort-seq; sequence = guide strand; details: shRNA
Also: reference of the scale not given here.

Sequence | sensor-assay potency score (higher = more potent)
TGTCTCCTGAACTTGACCCTTT | -0.00785
TTCTCTAGAAAACTTTCTGCAC | -0.894
TTTAATTCATCTTGCATTGTGA | -0.0595
TAAGTTGTCCAGAGCGTCGTTG | -0.475
AATAGTTGAAACACACTTCAGA | -0.228
TTTTCATCTTCCTCTTCCCTGT | -0.025

target: NF1; assay: as above; details: shRNA

Sequence | sensor-assay potency score (higher = more potent)
TTGTAGGACAATCAGATGCTAT | -0.838
TTTGTAGATAGGTAGCACCATA | -1.19
TATTACTGTAGCTTCTATCAGA | -0.358
TACTAAGAAAGTAACAACGTGG | 0.245
TAGAAGGAATATCACATCCTAC | -0.685
TAAAATAGCAATATCATCCCAC | 0.315
TTTGCTTTGAAAACGGTCCTGC | 0.844
TATTCTACCATCTTATTCCTAA | -0.177
TAACTGATGAAGAACCAGCAGA | -0.956
TAGCAGTAACTCTTTGTCGTTT | -0.737

target: NFE2L1; assay: as above; details: shRNA

Sequence | sensor-assay potency score (higher = more potent)
TTCCTGTACACTGACCCGCAGT | -0.906
TAATTGTCCAGGTCTATGCTCT | -0.487
TTGAATATTGGGCATCTCCTTT | -0.276
TTAGCAGCTTTGAATATTGGGC | -0.506
TTATGCTGGAAATGTCTGCTGG | -0.294
TCGTCCGTTCTCATCTCGCAGC | -1.23
TAAGTATCCACGTCCACCCGTA | 0.169
TTACTCAACACAAGCATTCTAG | 0.0111
TTGTCCAGGTCTATGCTCTTGG | -0.582
TTGATGATTTTGTCATTGGTGA | -0.465
TAAGTCTCCACTGACTGGGGGG | -0.685
TTTCGCTTTCTCGCACCCCGTT | -0.883

target: NFYC; assay: as above; details: shRNA

Sequence | sensor-assay potency score (higher = more potent)
AAATATTGCATCTTTCTGCTGG | 0.522
TTGCTGGATCTGGTAGAGCTGC | -1.31
TGTGTTAGTGATGATCTGCTGC | 0.227
TAATCTTCTTAATACGAGCCAG | -0.951
TATTGCATCTTTCTGCTGGAGA | -0.521
TAGAGCTGCTGTCCATCTGTGA | -0.297
TAAGCGGATATACTGCAGCTGG | -0.727
TCTTGGAACAATATCGATGAGA | -0.931
TTGAGTGCCTGATACAGGCTGG | -0.146
ATCTCTTGGAACAATATCGATG | -1.33
TAGCATTGGACACACACTCAAC | -0.948
TTATCTTCTGTGTGAATCCAGG | -0.977
